# Measurements as given in PubChem BioAssay AID588549 (Broad Institute, 2011).
# The whole screen tested about 360,000 compounds, of which about 780 (0.22%) were called active. Cut-off read from the data, not from the text of the source: active = inhibition above about 8.5% (passing the limit was not always enough); inconclusive = no clear call, values can overlap the other calls. The sample as a whole holds a higher share of actives than the screen did.
# Test system: Mycobacterium tuberculosis FadD28 fatty-acid-AMP ligase
# Assay: inhibitors of FadD28 bisubstrate probe binding, primary screen, biochemical, fluorescence polarization, single point (AID 588549)
# Conditions: at 12.5 µM, active compounds read high
row,SMILES,inhibition
1,Cc1ccc(C(c2sc3nc(C)nn3c2O)N2CCN(c3ccc(F)cc3)CC2)cc1 (stereo not drawn),-3.79% (inactive)
2,CCOC(=O)c1ccccc1N1C(=O)C2Sc3[nH]c(=O)sc3C(/C=C/c3ccccc3)C2C1=O (stereo not drawn),0.286% (inactive)
3,O=C(COC(=O)CNS(=O)(=O)c1ccc(F)c(F)c1F)NC1CCCC1,-2.7% (inactive)
4,CC(C)Cc1nn2c(=O)cc(O)nc2s1,0.338% (inactive)
5,COCCN(C(=O)c1ccccc1F)c1c(N)n(Cc2ccccc2)c(=O)[nH]c1=O,-1.47% (inactive)
6,COc1cccc(/C=C2\SC(=N)N(c3ccc(F)cc3)C2=O)c1,-2.96% (inactive)
7,CCC(C)(C)c1ccc(Oc2ccc(NC(=O)COC(=O)C3=COCCO3)cc2)cc1,-2.88% (inactive)
8,COc1ccc(C(=O)NCC2CCCCC2)cc1S(=O)(=O)N1CCCC1,-0.215% (inactive)
9,CC(C)CCN1NC2(CCC(C)CC2)NC1=S (stereo not drawn),-3.86% (inactive)
10,COc1cc(CNCc2ccc(OC)c3ccccc23)cc(OC)c1OC,-0.377% (inactive)
11,Cc1cccc(CN2CCN(C3CN(Cc4ccccc4)S(=O)(=O)C3)CC2)c1 (stereo not drawn),-1.16% (inactive)
12,COCCNC(=O)c1ccc2nc(Cc3ccc(OC)c(OC)c3)oc2c1,-2.89% (inactive)
13,O=C(Nc1c2c(nn1-c1ccccc1)CS(=O)(=O)C2)C1CCCC1,-0.538% (inactive)
14,O=C(Cc1ccc([N+](=O)[O-])cc1)NCCS(=O)(=O)N1CCN(c2ccccc2)CC1,-0.717% (inactive)
15,Cc1sc2ncnc(SCC(=O)NC3CCS(=O)(=O)C3)c2c1C (stereo not drawn),-1.04% (inactive)
16,Cc1ccc(S(=O)(=O)N2CCOCC2)cc1NC(=O)CSc1nnc(N)s1,1.4% (inactive)
17,COCCCn1c(-c2cccs2)nc2nc3ccccc3nc21,-0.0615% (inactive)
18,COc1ccccc1CNC(=O)c1ccc(Cl)c(S(=O)(=O)N2CCCC2)c1,1.35% (inactive)
19,CC(C(=O)N1CCOCC1)N1c2cccc3cccc(c23)S1(=O)=O (stereo not drawn),-1.36% (inactive)
20,Nc1cc(C(=O)N2CCN(c3ccccc3Cl)CC2)ccc1N1CC2CC(C1)c1cccc(=O)n1C2 (stereo not drawn),0.263% (inactive)
21,Cc1ccc(/C([O-])=C(/C(=S)NCc2ccco2)[n+]2ccccc2)cc1[N+](=O)[O-],1.32% (inactive)
22,Cc1nc(NC(=O)CN(C)S(=O)(=O)c2ccc(Cl)cc2)sc1C,0.291% (inactive)

row,SMILES,inhibition
1,CCN(CC)S(=O)(=O)c1ccc(N2CC(C(=O)NCc3cccnc3)CC2=O)cc1 (stereo not drawn),-2.96% (inactive)
2,O=C(Nc1ccc(N2CCOCC2)c(Cl)c1)c1ccc(S(=O)(=O)N2CCOCC2)cc1,-1.1% (inactive)
3,O=C1Nc2cc(Cl)c(Cl)cc2N(O)N1c1cc(Cl)cc(Cl)c1,-1.95% (inactive)
4,Cc1cc(OCCCC(=O)Nc2cc(S(=O)(=O)N3CCOCC3)ccc2N2CCOCC2)ccc1Cl,0.172% (inactive)
5,CC[C@]1(C(=O)OC)[C@H]2C(=O)N(Cc3ccccc3)C(=O)[C@H]2[C@H]2CN=C(SCc3ccc(C#N)cc3)N21,-7.96% (inactive)
6,O=S(=O)(Nc1ccc2nc(-c3ccco3)[nH]c2c1)c1ccccc1,-2.01% (inactive)
7,COc1ccc(/C=C/CN2CCCC(C(=O)c3cc(F)ccc3F)C2)cc1 (stereo not drawn),-1.96% (inactive)
8,CCCC1C(c2ccccc2)C(C#N)(C#N)C2(C#N)CC1(N)NC2=O (stereo not drawn),-0.503% (inactive)
9,COc1cc(O)c2c(=O)c3c(O)c(O)ccc3oc2c1OC,-0.783% (inactive)
10,O=C(OCc1ccc([N+](=O)[O-])cc1)C1CC(=O)N(Cc2ccccc2Cl)C1 (stereo not drawn),-0.71% (inactive)
11,COc1c(O)cc2oc(-c3ccc(O)c(O)c3)cc(=O)c2c1O,13.9% (active)
12,O=C(CN1C(=O)NC2(CCCC2)C1=O)NCC1CCCO1 (stereo not drawn),-1.47% (inactive)
13,C[C@H]1CN([C@@H](C)CO)C(=O)c2cc(C3=CCCCC3)cnc2O[C@@H]1CN(C)C(=O)Cc1ccccc1,-1.03% (inactive)
14,COc1cccc(C2CC(c3ccccc3)=NN2S(=O)(=O)c2ccccc2)c1OC (stereo not drawn),9.71% (active)
15,COc1cccc(N2C(=O)NC(=O)/C(=C\c3ccc([N+](=O)[O-])s3)C2=O)c1,16.4% (active)
16,COc1ccc(C(=O)NCC2CCCO2)cc1S(=O)(=O)NCc1ccc(Cl)cc1 (stereo not drawn),-1.14% (inactive)
17,COC(=O)C1(C)CC1(c1ccccc1)c1ccccc1 (stereo not drawn),-0.161% (inactive)
18,COc1ccc(C(=O)NCc2ccc(Cl)cc2)cc1S(=O)(=O)N1CCCC1,39.8% (active)
19,O=C(O)c1[nH]c2ccccc2c1C(c1cccc(O)c1)c1c(C(=O)O)[nH]c2ccccc12,28.9% (active)
20,COCCN1Cc2cccc(C(=O)Nc3ccccc3OC)c2C1=O,-3.48% (inactive)
21,O=Nc1c(O)cc(O)c2ccccc12,-1.75% (inactive)
22,Cc1ccc(S(=O)(=O)N2C[C@H]3C(=O)C[C@@H](c4cccc5ccccc45)N(S(=O)(=O)c4ccc(C)cc4)[C@H]3C[C@H]2c2ccc(Cl)cc2)cc1,-2.51% (inactive)

row,SMILES,inhibition
1,CCOc1c(Br)cc(/C=C2\C(=O)N(CCC#N)N=C2C)cc1OC,-4.34% (inactive)
2,COC(=O)c1ccc(CSc2nnc(NC(C)C)s2)cc1,-3.65% (inactive)
3,Cc1cc(OCC(=O)N2CCN(c3ncccn3)CC2)ccc1Cl,-3.44% (inactive)
4,O=C(O)c1ccccc1N=N/C(=N/Nc1cc(S(=O)(=O)O)ccc1O)c1ccccc1,8.82% (active)
5,COc1cccc(C(=O)N/N=C(\C)c2cccc(NC(=O)c3ccc(F)cc3)c2)c1OC,-4.93% (inactive)
6,O=C(C1Cc2ccccc2CN1C(=O)c1ccco1)N1CCN(c2ccccc2)CC1 (stereo not drawn),-0.0045% (inactive)
7,CSC1=NC2(C)CCCCC2C12C=CC(=O)C=C2 (stereo not drawn),-1.74% (inactive)
8,CC1CCCC(C)N1C(=O)COC(=O)COc1ccccc1C#N (stereo not drawn),-1.75% (inactive)
9,CCc1nc2ccc(C(=O)NC3CCN(Cc4ccccc4)CC3)cn2c1N(CC)CCOC,-4.48% (inactive)
10,COc1cccc2c(O)cc(=O)n(C)c12,-3.24% (inactive)
11,COc1ccc(N2C(=O)/C(=C/c3ccco3)C(=O)NC2=S)cc1,32.5% (active)
12,COc1cc(C(O)c2nc(-c3cnn(C)c3)cs2)ccc1F (stereo not drawn),-2.58% (inactive)
13,Cc1nnc(Nc2ccccc2F)s1,-1.11% (inactive)
14,COc1ccc(S(=O)(=O)NC(=O)C2(C)CCN2C(=O)COc2ccc(Cl)cc2)cc1 (stereo not drawn),-5.43% (inactive)
15,C/C(=N\Nc1cccc(C(=O)O)c1)c1ccc2c(c1)Nc1ccccc1S2,13.8% (active)
16,O=C(Cn1nnc(-c2ccccc2)n1)N/N=C/c1ccc(-c2ccc(Cl)cc2)o1,-1.53% (inactive)
17,CC(C(=O)Nc1ccc(F)c(F)c1F)N1CCCCCC1 (stereo not drawn),-6.4% (inactive)
18,O=[N+]([O-])c1cc(Cl)cc(/C=N/NC(=S)Nc2cc(S(=O)(=O)N3CCOCC3)ccc2Cl)c1O,22.5% (active)
19,COC(=O)CCCCC1=CCC2C(=O)C=C(O)C2C1 (stereo not drawn),-1.93% (inactive)
20,CC1CCN(c2ccc(C(=O)Nc3nnc(C4CC4)s3)cc2[N+](=O)[O-])CC1,-1.32% (inactive)
21,COCCN(CCOC)c1nc(N)c2c(N)nc3c(c2c1C#N)CC(=O)N3Cc1ccc(Cl)cc1,39.6% (active)
22,C=CCN(CC=C)CCOc1ccccc1[N+](=O)[O-],0.271% (inactive)

row,SMILES,inhibition
1,CCC(=O)Nc1nnc(S(=O)(=O)N(CC(C)C)c2ccccc2)s1,-1.99% (inactive)
2,COC(=O)[C@H](C(C)C)n1c(C)c(C(C)=O)c(C(C)=O)c1C,-1.13% (inactive)
3,CC1(C)CC(=O)C=C(NCc2ccncc2)C1,1.4% (inactive)
4,O=C(COC(=O)c1cccc(Cl)c1)NC(=O)NCc1ccccc1,-1.95% (inactive)
5,N#C/C(=C/c1ccc(N2CCCCC2)o1)C(=O)NCCc1c[nH]c2ccccc12,-1.59% (inactive)
6,CC(C)(O)C#Cc1ccc(CNC[C@H]2O[C@@H](n3cnc4c(=O)[nH]c(N)nc43)[C@H](O)[C@@H]2O)s1,-0.925% (inactive)
7,CCN(CC)C(CNC(=O)CSc1nnnn1-c1cccc(F)c1)c1ccco1 (stereo not drawn),-0.979% (inactive)
8,O=c1c(F)cn(C2CCCO2)c(=O)n1Cc1ccccc1Cl (stereo not drawn),-2.45% (inactive)
9,COC(=O)C1=C(C)N(C(C)c2ccccc2)C(=O)/C1=C\c1ccco1 (stereo not drawn),-2.87% (inactive)
10,CC1CCCCC1NC(=O)c1cc(=O)[nH]c2ccccc12 (stereo not drawn),-0.133% (inactive)
11,CCn1cc(/C=C(\NC(=O)c2ccc(C)cc2)C(=O)NCCN2CCOCC2)c2ccccc21,1.23% (inactive)
12,Oc1c(Cl)cc(Cl)c(Cl)c1Cc1c(O)c(Cl)cc(Cl)c1Cl,65.8% (active)
13,COC(=O)C1CCN(C(=O)c2ccc3oc(Cc4ccc(Cl)cc4)nc3c2)CC1,-0.812% (inactive)
14,C=CC(=O)OCCOCCOCCOCCOC(=O)C=C,-2.6% (inactive)
15,COc1ccccc1CCCNC(=O)C1CCC(=O)N(CCN2CCOCC2)C1 (stereo not drawn),-0.246% (inactive)
16,CC(C)CC(=O)Nc1nnc(S(=O)(=O)N(C)c2ccc(Cl)cc2)s1,19.6% (active)
17,Nc1ncc(CN2CCCC(C(=O)Nc3ccc(-c4ccco4)cc3)C2)cn1 (stereo not drawn),-5.68% (inactive)
18,Cc1ccc(C)c2c1cc(C)c1nnc(SCC(=O)Nc3cccc(C(=O)O)c3)n12,-2.19% (inactive)
19,CNS(=O)(=O)c1cnccc1N1CCN(c2cccc(C)c2)CC1,-0.922% (inactive)
20,COc1cccc(C2CC(c3cccs3)=NN2C(=O)CSC2=NCCS2)c1OC (stereo not drawn),-1.77% (inactive)
21,O=C(O)c1ccc(N/N=C/c2cn(-c3ccccc3)nc2-c2cccs2)cc1,23.7% (active)
22,CC1CC(C)CN(C(=O)COC(=O)c2ccc3ncsc3c2)C1 (stereo not drawn),-1.75% (inactive)
